Data reported in a collection of fitness landscapes (doi:10.1016/j.celrep.2020.107928).
Over roughly 81,000 sequences, “one-hybrid fitness for binding NBS DNA” has its median near -0.1; the highest 2% begin near 0.36. What follows is part of a selection rich in the highest values, with near analogues and random picks from the rest.

B1: Caulobacter ParB omega fusion; a variant is named by its letters at X, in order, B8GW30 (parent)
chain: MESVVVGEPGMSEGRRGLGRGLSALLGEVDAAPAQAPGEQLGGSREAPIEILQRNPDQPRRTFREEDLEDLSNSIREKGVLQPILVRPSPDTAGEYQIVAGERAWRAAQRAGLKTVPIMVRELDDLAVLEIGIIENVQRADLNVLEEALSYKVLMEKFERTQENIAQTIGKSXSHVANXMRLLXLPDEVQSYLVSGELTAXHARAIAAAADPVALAKQIIEGGLSVRETEALARKAPNLSAGKSKGGRPPRVKDTDTQALESDLSSVLGLDVSIDHRGSTGTLTITYATLEQLDDLCNRLTRGI

Variants of: B1
Assay: one-hybrid fitness for binding NBS DNA (the Noc-binding site; scaled: cognate 1, non-cognate 0); higher = stronger binding
Details: with NBS DNA site
Procedure, shortened: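 Fitness is the rescaled log change in variant-to-wild-type read ratio, measured by Illumina sequencing of plasmids before and after bacterial one-hybrid selection. The scale puts cognate at 1 and non-cognate at 0. Selection of Caulobacter ParB libraries, four specificity codons randomised, took place in E. coli USO with a HIS3 reporter, site 19 bp from the promoter, over 48 hours at 37°C on M9-minus-histidine with 0.1 mM IPTG and 5 mM 3-AT.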

Variant	one-hybrid fitness for binding NBS DNA
SGLS	≤ 0.2
RPAY	≤ 0.2
SNWT	≤ 0.2
PAIL	≤ 0.2
HYHS	≤ 0.2
FRPV	≤ 0.2
PPFR	≤ 0.2
QLYT	0.355
QAYT	0.322
QHRT	0.681
QALT	0.352
QLRT	0.668
QIYT	0.335
QIRT	0.608
QIPT	≤ 0.2
QHLT	0.337
QHYT	0.359
QART	0.716
QLLT	0.33
ALLT	≤ 0.2
QWRW	≤ 0.2
HELN	≤ 0.2
VNET	≤ 0.2
TDND	≤ 0.2
QYNF	≤ 0.2
HKPS	≤ 0.2

Variant	one-hybrid fitness for binding NBS DNA
SLTE	≤ 0.2
AVAW	≤ 0.2
QTVR	0.558
NTKR	0.255
QTKR	1.15
DTKR	0.321
VQPA	≤ 0.2
YAHE	≤ 0.2
QHRD	0.234
QHRH	0.494
QHRS	0.627
QHYH	≤ 0.2
QHYS	0.324
QHRP	0.201
SNPD	≤ 0.2
YDCG	≤ 0.2
IGGI	≤ 0.2
EAAG	≤ 0.2
QLSN	≤ 0.2
QLYR	0.425
QLAR	0.478
QLSP	≤ 0.2
QLRR	0.943
QLER	0.266
QLAP	≤ 0.2
QLRD	≤ 0.2

Variant	one-hybrid fitness for binding NBS DNA
QLSR	0.464
QLFR	0.329
QLPR	0.232
QLIR	0.294
CSWC	≤ 0.2
YYPG	≤ 0.2
WYCF	≤ 0.2
HGNS	≤ 0.2
FIMG	≤ 0.2
PPDN	≤ 0.2
GYQT	≤ 0.2
DTTS	≤ 0.2
TWKT	≤ 0.2
SACG	≤ 0.2
QLLP	≤ 0.2
QLLR	0.415
QLHH	≤ 0.2
QLCD	≤ 0.2
QLHR	0.519
QLQH	≤ 0.2
QLCR	0.468
QLLS	≤ 0.2
QLQR	0.483
QLHP	≤ 0.2
QLQD	≤ 0.2
QLCP	≤ 0.2

Variant	one-hybrid fitness for binding NBS DNA
LLRD	≤ 0.2
RCWE	≤ 0.2
ILMW	≤ 0.2
QNKK	≤ 0.2
WACV	≤ 0.2
ARFF	≤ 0.2
YTQC	≤ 0.2
KEGR	≤ 0.2
VEDR	≤ 0.2
QLGD	≤ 0.2
QLGR	0.496
QLGN	≤ 0.2
NTCV	≤ 0.2
LCVN	≤ 0.2
QLHT	0.393
QCHT	0.551
QIHK	≤ 0.2
QTHG	0.234
QFHT	≤ 0.2
QIHN	≤ 0.2
QTHT	0.648
QPHT	≤ 0.2
QIHT	0.425
QTHC	0.248
QLHG	≤ 0.2
NTKL	≤ 0.2

Variant	one-hybrid fitness for binding NBS DNA
YMTV	≤ 0.2
HSGS	≤ 0.2
THQS	≤ 0.2
HCNT	≤ 0.2
MGAT	≤ 0.2
QNHT	≤ 0.2
QHHY	≤ 0.2
QAHF	≤ 0.2
QHHT	0.419
QWHT	≤ 0.2
QHHK	≤ 0.2
QAHC	≤ 0.2
QSHT	0.429
QAHT	0.414
PYTI	≤ 0.2
TEKH	≤ 0.2
AHRE	≤ 0.2
QKDF	≤ 0.2
QKNF	≤ 0.2
QKNR	0.747
QKNC	0.201
QKDR	0.425
SPCS	≤ 0.2
VPAP	≤ 0.2
YAMK	≤ 0.2
GQTK	≤ 0.2

Variant	one-hybrid fitness for binding NBS DNA
INGE	≤ 0.2
QVQN	≤ 0.2
QVNR	0.465
QVDS	≤ 0.2
QVND	≤ 0.2
QVYS	0.202
QVRS	0.482
QVRD	≤ 0.2
QVDR	≤ 0.2
QVQR	0.368
QVNS	0.377
QVQS	≤ 0.2
QVNN	≤ 0.2
SVQD	≤ 0.2
CSRY	≤ 0.2
EQAR	≤ 0.2
RYPY	≤ 0.2
WMPP	≤ 0.2
AHEF	≤ 0.2
GQCW	≤ 0.2
EIHG	≤ 0.2
GPST	≤ 0.2
VMSA	≤ 0.2
LYRR	≤ 0.2
